# Assay results: the supplement of paper PMC12632987
# In all, about 2,300 sequences were measured (“median log2 fold change of GCK-ALFA target abundance (FLAG IP / Myc IP barcode read proportion)”: median about 0.095, lowest 2% from about -0.47 on). What follows is part of a selection rich in the lowest values, with near analogues and random picks from the rest.
# B1: LC3A_132_254 (protein)
# chain: SEELLEKALKELKELLDKIVADLKAGKDPWPTINKLYELALKYAEKLSLEETEKLAEESEKYAEELFAKELDPNDEEARRTLDIVEMLLESVLIEKELRS
# B2: LC3A_132_255 (protein)
# chain: SKELLEKALKELKEILDKIVELLQAGKDPWPAVKELEEKAEEYAEKLSLEETEELVKESEKYAEELFAARLDPNNEEARRVLDHIEMLFESVLIEKELKS
# B3: LC3A_132_253 (protein)
# chain: SKELLEKALKELKEILDKIVELLQAGKDPWPAIKELYEKALEYAKKLSLEETEKLAEEVEAYAEKLFAERLDPNNEEARRALEHIEMLLESVLIEKELRS
# B4: LC3A_28_1225 (protein)
# chain: AAVDAEIAAARAAMAAAAAAGEEATITVKITGKTTLADVKRLMEALRAIVAEHAHLPRISIIIDLSGKVTQEQIDAAAEGGERIEKEFPNVTVILALDEN
# B5: LC3A_28_983 (protein)
# chain: MDPREQVEELIKKAKEAAAKGEATVFTITVTSTATEEDIELITEGLKEIAEILKDVKGSAIIVDVESGVPEEYIDKIAETMEEIEKANPNVTTIIALDED
# B6: LC3A_free_8_2473 (protein)
# chain: SVQELVDQITALLDELEEKVREKAKELGVDELDILELELEIGSLIADLISASDGTIEEVKEIAEEGLEEIEELAKELSEEIAEIVRETREKILALLEAAE
# B7: LC3A_free_0_2120 (protein)
# chain: KKTVVEVVIILDDSTSEEKAKEIHEKLKEEAEKLAKENGGELKSSLSKSDGSYIITLEITFDTEDIDLALEVERKLVEIAEKILKEANVEATIYSSVYLE
# B8: LC3A_free_39_2211 (protein)
# chain: SEEELEELLKKVAEESGLDYEYIRERVEEIRRVAGLSLEQMLELVKAILEAVREGADAEEILEEVLALAKELVAAGKSPEEIAEALLEEVEDFRNLIPLD
# B9: LC3A_free_39_2213 (protein)
# chain: SEEELEELLKKVAEESGLDYEYIKKKIEEIQKVAGLSLEQMKKIVEAILEAVKEGANAEEILERILALAKELKAAGKSPEEIAKALLEEVEDYRNLIPLD
# B10: LC3A_free_0_2116 (protein)
# chain: KKTVVEVLVILDESTTEEEAKKAYEELKKKAEEIAKKYGWEVKVELSKSDGSWIITVTLTSDSTDIDKALEIARELSDAAEEIAKELGLDATIYESVYLE
# B11: LC3A_28_1087 (protein)
# chain: SELEEQLKKALEEAKKAKEEGKEVTLEITVPDTATEEDIELVKETLKEIAEIAKELPSLSVVINLTGKNAQAKATELSAHAEELEKEVPNLTVIIALDED
# B12: LC3A_3_1520 (protein)
# chain: MEEIEKEIIKLLKEAGASEETIEKAKELLKLLRERGYLNAMKTLLEELKELKDAPVETIEAFVKDVLELVKTEDLSEEELSKRIKELATIAKNDAEIEEL
# B13: LC3A_6_2066 (protein)
# chain: KLYKITIDILLKSEKPEEALKVAKEIAEEIRKFAEEINKEYNGAVKKLEIKIEEIDGEVFLTIEIVAEEKAVNEIIDKVDEIVEENKEYVAASMISVEEL
# B14: LC3A_28_724 (protein)
# chain: NRLEASIAAALARARALAAAGESDVIEITIPGDATEEDIERVIEALEEIAAITADLPRTDIVINVEGGVKQEHIDRLADAAEAIEARYPNVTVIIALDEE
# B15: LC3A_55_2007 (protein)
# chain: MEVFIFITENAETGEILALEVEVDSDPERLLEALRAAGEELAAELFRLANGRRLDEEEMAEIKARYSPEEVRAAVEALIAVLESLPDVKVSVLIELEEEE
# B16: LC3A_13_341 (protein)
# chain: TVTLEVETAEELRERGFAALAAHPGETIRITVTVRDEEEAEAIAEVLAELVRAAAEAGSDLEITIRGPRDLVLYVALEVGSEAYEHIDKVTVTITEEVVE
# B17: LC3A_147_449 (protein)
# chain: MLYEITVDALFKNDPALAEEVAEQLKAIAEKHGGEVEVEFEEEQVSPTTTEYFLNVTITFEDKAKAQAAETEIAALLDETAAKHPDKFLGAILSFEEVEP
# B18: LC3A_3_1611 (protein)
# chain: MEELIERELERLREAGFSPEVLEEARKVLEALAEKGYRRAIEKLTEELLKLKDVDPELVIEALREILRIVTEEDLSEEEVIEEIEREFRVVRLESEIIEL
# B19: LC3A_free_8_2519 (protein)
# chain: KSKAFAQRVVAILEELEKEIVKLLKEKGASRLDILEAELLIGSIIAEVISLQDKSPEEIIKAVKEGLKELVEELEKYKEEVKKLAEEALKKIEAAKKELE
# Biological target: MAP1LC3A, Q9H492
# Test: median log2 fold change of GCK-ALFA target abundance (FLAG IP / Myc IP barcode read proportion) (log2 ratio); each designed protein is fused to an ALFA-tag nanobody in HEK293 cells to bring the named protein to FLAG-tagged glucokinase (GCK); Myc marks an untargeted standard; higher = target protein stabilised (more abundant)
# Settings: target protein: 3xFLAG-MCP-GCK-ALFA reporter; HEK293 landing pad (RPLP)
# Summary of the method: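 The readout is target abundance, the per-binder median log2 ratio of FLAG to Myc barcode read proportions. It came from HEK293 landing-pad cells carrying a recombined ALFA-nanobody-fused binder library, induced with 2 μg mL^−1 doxycycline and transfected with a plasmid for a FLAG-tagged target and a Myc-tagged standard. After 48 h, lysates were immunoprecipitated with anti-FLAG and anti-Myc, and circular RNA barcodes were reverse transcribed, amplified and sequenced. Each barcode needed a proportion of at least 10^−7 in both replicates and each binder at least 3 barcodes per replicate, a pseudocount of 10^−6 was added, and the replicates were pooled.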
row,Binder,median log2 fold change
1,B1,-0.669
2,B2,0.276
3,B3,0.0444
4,B4,0.191
5,B5,-0.2
6,B6,-0.379
7,B7,-0.12
8,B8,-0.819
9,B9,0.203
10,B10,-0.122
11,B11,0.251
12,B12,0.547
13,B13,-0.173
14,B14,0.154
15,B15,0.119
16,B16,0.0625
17,B17,-0.603
18,B18,0.132
19,B19,-0.243
